Out of some 5,500 compounds screened, about 2,000 (36%) were called active. Roughly 18% stayed inconclusive and do not appear here. Rule as the data show it: active = normalized growth mostly below about 0.91 (no sharp cut-off); inconclusive = no clear call, values can overlap the other calls; inactive = mostly above about 0.92. The list shows a part of the results.
Experiment: chemical genetic growth profiling, strain panel (AID 1159580);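 also: tested at 20 µM; growth read once vehicle control cultures reached saturation at 30 °C; 1 = growth at the plate median or of vehicle wells; lower values mean less growth of the strain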
Settings: S. cerevisiae deletion strains, growth OD
[1] = locus YAL021C, strain ccr4, active compounds read low
[2] = locus YAL026C, strain drs2, active compounds read low
[3] = locus YAL030W, strain snc1, active compounds read low
[4] = locus YBL061C, strain skt5, active compounds read low
[5] = locus YBR009C, strain hhf1, active compounds read low
[6] = locus YBR023C, strain chs3, active compounds read low
[7] = locus YBR171W, strain sec66, active compounds read low
[8] = locus YBR231C, strain swc5, active compounds read low
[9] = locus YBR279W, strain paf1, active compounds read low
[10] = locus YCL011C, strain gbp2, active compounds read low
[11] = locus YCL016C, strain dcc1, active compounds read low
[12] = locus YCL061C, strain MRC1, active compounds read low
[13] = locus YCL069W, strain vba3, active compounds read low
[14] = locus YCR088W, strain abp1, active compounds read low
[15] = locus YDL005C, strain med2, active compounds read low
[16] = locus YDL040C, strain nat1, active compounds read low
[17] = locus YDR001C, strain nth1, active compounds read low
[18] = locus YDR069C, strain doa4, active compounds read low
[19] = locus YDR137W, strain rgp1, active compounds read low
[20] = locus YDR159W, strain sac3, active compounds read low
[21] = locus YDR297W, strain sur2, active compounds read low
[22] = locus YDR334W, strain swr1, active compounds read low
[23] = locus YDR335W, strain msn5, active compounds read low
[24] = locus YDR392W, strain spt3, active compounds read low
[25] = locus YEL003W, strain gim4, active compounds read low
[26] = locus YEL037C, strain rad23, active compounds read low
[27] = locus YEL061C, strain CIN8 (second series), active compounds read low
[28] = locus YER015W, strain faa2, active compounds read low
[29] = locus YER016W, strain bim1, active compounds read low
[30] = locus YER111C, strain swi4, active compounds read low
[31] = locus YER155C, strain BEM2 (second series), active compounds read low
[32] = locus YFR010W, strain ubp6, active compounds read low
[33] = locus YGL167C, strain pmr1, active compounds read low
[34] = locus YGL173C, strain kem1, active compounds read low
[35] = locus YGL227W, strain vid30, active compounds read low
[36] = locus YGL240W, strain doc1, active compounds read low
[37] = locus YGL253W, strain hxk2, active compounds read low
[38] = locus YHR013C, strain ard1, active compounds read low
[39] = locus YHR027C, strain rpn1, active compounds read low
[40] = locus YHR030C, strain SLT2, active compounds read low
[41] = locus YHR079C, strain IRE1, active compounds read low
[42] = locus YHR142W, strain chs7, active compounds read low
[43] = locus YJL092W, strain hpr5, active compounds read low
[44] = locus YJL095W, strain BCK1 (second series), active compounds read low
[45] = locus YJL095W, strain BCK1, active compounds read low
[46] = locus YJL115W, strain asf1, active compounds read low
[47] = locus YJL129C, strain trk1, active compounds read low
[48] = locus YJL154C, strain vps35, active compounds read low
[49] = locus YJL164C, strain tpk1, active compounds read low
[50] = locus YJL166W, strain qcr8, active compounds read low
[51] = locus YJL187C, strain SWE1, active compounds read low
[52] = locus YJR066W, strain TOR1, active compounds read low
[53] = locus YKL160W, strain elf1, active compounds read low
[54] = locus YKR026C, strain gcn3, active compounds read low
[55] = locus YKR091W, strain srl3, active compounds read low
[56] = locus YLL001W, strain dnm1, active compounds read low
[57] = locus YLL026W, active compounds read low
[58] = locus YLL041C, strain sdh2, active compounds read low
[59] = locus YLR027C, strain aat2, active compounds read low
[60] = locus YLR113W, strain HOG1, active compounds read low
[61] = locus YLR221C, strain rsa3, active compounds read low
[62] = locus YLR258W, strain gsy2, active compounds read low
[63] = locus YLR262C, strain YPT6 (second series), active compounds read low
[64] = locus YLR320W, strain mms22, active compounds read low
[65] = locus YLR342W, strain FKS1, active compounds read low
[66] = locus YLR357W, strain rsc2, active compounds read low
[67] = locus YLR370C, strain arc18, active compounds read low
[68] = locus YLR384C, strain iki3, active compounds read low
[69] = locus YML120C, strain ndi1, active compounds read low
[70] = locus YMR058W, strain fet3, active compounds read low
[71] = locus YMR125W, strain sto1, active compounds read low
[72] = locus YMR129W, active compounds read low
[73] = locus YMR205C, strain PFK2, active compounds read low
[74] = locus YMR231W, strain pep5, active compounds read low
[75] = locus YNL071W, strain lat1, active compounds read low
[76] = locus YNL183C, strain NPR1, active compounds read low
[77] = locus YNL209W, strain ssb2, active compounds read low
[78] = locus YNL248C, strain rpa49, active compounds read low
[79] = locus YNL322C, strain KRE1 (second series), active compounds read low
[80] = locus YNR049C, strain mso1, active compounds read low
[81] = locus YOR001W, strain rrp6, active compounds read low
[82] = locus YOR070C, strain gyp1, active compounds read low
[83] = locus YOR080W, strain dia2, active compounds read low
[84] = locus YOR083W, strain WHI5, active compounds read low
[85] = locus YOR106W, strain vam3, active compounds read low
[86] = locus YOR231W, strain MKK1, active compounds read low
[87] = locus YOR265W, strain rbl2, active compounds read low
[88] = locus YOR270C, strain vph1, active compounds read low
[89] = locus YOR290C, strain snf2, active compounds read low
[90] = locus YPL051W, strain arl3, active compounds read low
[91] = locus YPL078C, strain atp4, active compounds read low
[92] = locus YPL106C, strain sse1, active compounds read low
[93] = locus YPL240C, strain hsp82, active compounds read low
[94] = locus YPL256C, strain CLN2, active compounds read low

Measured: normalized growth

C=CCSCC=C
inactive: [1] 0.972 | [2] 0.971 | [3] 0.962 | [4] 0.979 | [5] 0.981 | [6] 0.987 | [7] 0.965 | [8] 1.03 | [9] 0.992 | [10] 0.966 | [11] 0.975 | [12] 0.972 | [13] 0.98 | [14] 0.99 | [15] 0.985 | [16] 0.993 | [17] 0.96 | [18] 0.947 | [19] 0.971 | [20] 0.991 | locus YDR195W, strain ref2 0.961 | [21] 0.982 | [22] 0.935 | [23] 0.987 | [24] 0.916 | [25] 0.986 | [26] 0.972 | [27] 0.982 | [28] 0.958 | [29] 0.991 | [30] 0.966 | [31] 0.974 | [32] 0.953 | [33] 0.971 | [34] 0.941 | [35] 0.986 | [36] 0.981 | [37] 0.967 | [38] 0.957 | [39] 0.96 | [40] 1.03 | [41] 1.03 | [42] 0.934 | [43] 0.961 | [44] 0.996 | [45] 1.03 | [46] 0.938 | [47] 0.95 | [48] 0.978 | [49] 0.981 | [50] 0.977 | [51] 0.986 | [52] 0.931 | [53] 1 | [54] 0.989 | [55] 0.983 | [56] 0.966 | [57] 0.974 | [58] 0.975 | [59] 0.953 | [60] 1.02 | [61] 0.973 | [62] 0.989 | [63] 0.983 | [64] 0.995 | [65] 0.983 | [66] 0.963 | [67] 0.977 | [68] 0.99 | [69] 0.973 | [70] 0.97 | [71] 0.966 | [72] 0.979 | [73] 0.969 | [74] 0.98 | [75] 0.991 | [76] 0.94 | [77] 0.985 | [78] 0.98 | [79] 0.955 | [80] 0.964 | [81] 0.992 | [82] 0.976 | [83] 0.974 | [84] 0.989 | [85] 0.977 | [86] 1.02 | [87] 1.01 | [88] 0.945 | [89] 0.903 | [90] 0.991 | [91] 0.988 | [92] 0.943 | [93] 0.974 | [94] 1.03

C=CCSC[C@@H](N)C(=O)O
inactive: [1] 0.993 | [2] 0.986 | [3] 1.01 | [4] 0.996 | [5] 1 | [6] 0.987 | [7] 0.984 | [8] 1 | [9] 1 | [10] 0.982 | [11] 0.998 | [12] 0.981 | [13] 0.99 | [14] 0.994 | [15] 0.988 | [16] 1.01 | [17] 0.986 | [18] 0.994 | [19] 1.01 | [20] 0.991 | locus YDR195W, strain ref2 0.985 | [21] 1 | [22] 0.987 | [23] 0.997 | [24] 0.996 | [25] 0.996 | [26] 1.01 | [27] 0.999 | [28] 0.992 | [29] 1.01 | [30] 1.01 | [31] 1.03 | [32] 0.986 | [33] 0.992 | [34] 0.999 | [35] 0.986 | [36] 1 | [37] 0.993 | [38] 1 | [39] 1.01 | [40] 0.943 | [41] 0.96 | [42] 0.978 | [43] 0.989 | [44] 1.01 | [45] 0.936 | [46] 0.989 | [47] 0.992 | [48] 0.982 | [49] 1 | [50] 1 | [52] 0.901 | [53] 0.985 | [54] 0.986 | [55] 1.01 | [56] 0.987 | [57] 0.993 | [58] 0.985 | [59] 0.993 | [60] 0.973 | [61] 0.994 | [62] 0.99 | [63] 0.995 | [64] 1.01 | [65] 1.02 | [66] 1.01 | [67] 0.999 | [68] 0.993 | [69] 0.986 | [70] 0.992 | [71] 0.986 | [72] 0.985 | [73] 1 | [74] 0.998 | [75] 1 | [76] 0.914 | [77] 0.991 | [78] 0.995 | [79] 1 | [80] 0.997 | [81] 0.997 | [82] 0.992 | [83] 1 | [84] 1.02 | [85] 1 | [86] 0.968 | [87] 0.996 | [88] 1 | [89] 0.993 | [90] 0.998 | [91] 0.999 | [92] 0.986 | [93] 0.999 | [94] 0.948

C=CCSSCC=C
inactive: [1] 1.02 | [2] 1.04 | [3] 1.03 | [4] 1.03 | [5] 1.03 | [6] 1.02 | [7] 1.04 | [8] 1.04 | [9] 1.02 | [10] 1.04 | [11] 1.03 | [12] 1.03 | [13] 1.03 | [14] 1.04 | [15] 1.05 | [16] 1.03 | [17] 1.04 | [18] 1.03 | [19] 1.07 | [20] 1.08 | locus YDR195W, strain ref2 1.04 | [21] 1.03 | [22] 1.03 | [23] 1.04 | [24] 0.901 | [25] 1.03 | [26] 1.03 | [27] 1.02 | [28] 1.03 | [29] 1.03 | [30] 1.06 | [31] 0.951 | [32] 1.05 | [33] 1.04 | [34] 1.05 | [35] 1.05 | [36] 1.05 | [37] 1.04 | [38] 1.02 | [39] 1.04 | [40] 0.858 | [42] 1.02 | [43] 1.04 | [44] 1.03 | [46] 1.04 | [47] 1.03 | [48] 1.02 | [49] 1.01 | [50] 1.03 | [51] 1.03 | [52] 0.879 | [53] 1.01 | [54] 1.03 | [55] 1.03 | [56] 1.01 | [57] 1.03 | [58] 1.03 | [59] 1.03 | [60] 0.881 | [61] 1.01 | [62] 1.03 | [63] 1.03 | [64] 1.05 | [65] 1.04 | [66] 0.974 | [67] 1.04 | [68] 1.03 | [69] 1.02 | [70] 1.03 | [71] 1.01 | [72] 1.04 | [73] 1.05 | [74] 1.03 | [75] 0.923 | [76] 0.864 | [77] 1.03 | [78] 0.96 | [79] 1.04 | [80] 1.03 | [81] 1.01 | [82] 1.02 | [83] 1.04 | [84] 0.998 | [85] 1.04 | [87] 1.03 | [88] 1.05 | [89] 0.975 | [90] 1 | [91] 1.01 | [92] 1.07 | [93] 1.03 | [94] 0.862
active: [41] 0.841 | [45] 0.822 | [86] 0.823

— PubChem BioAssay AID1159580 (chemical genetic matrix, 2015)
